Beta apoptosis: inhibitors of cytokine-induced beta cell apoptosis, primary screen, luminescence; INS-1E cytokine-induced death, ATP luminescence, 48 h; percent of positive-control rescue, neutral wells zero; protection from apoptosis, % (concentration not given with the values); AID 435005, 2010; 0.8% of 300,000 active;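 active = Every replicate reaches about 75%, or at least half do and their mean reaches it too, limit read from the data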;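 note: higher means more ATP so stronger rescue from cytokine killing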
CSC inhib: cancer stem cell viability inhibitors, primary screen, luminescence | cancer stem cell-like cells viability | inhibition, % at 7.5 µM | 1.1% of 300,000 active; in the data active = inhibition above about 75%; tested in HMLE shEcad cells
Mdm2-MdmX inh: inhibitors of human Mdm2-MdmX association, primary screen, cell-based, luminescence, split luciferase, SaOS-2, uHTS | SaOS-2 split-luciferase Mdm2/MdmX complementation | inhibition, % at 8 µM | 3% of 330,000 active | AID 485346, 2010 | Protein Mdm4 (Homo sapiens) + E3 ubiquitin-protein ligase Mdm2 (Homo sapiens), …;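 active = inhibition of at least 50% at 8 µM in the primary screen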
NR3A LBD binder: binders of NR3A ligand-binding domain, primary screen, biophysical, differential scanning fluorimetry, uHTS. Glutamate receptor ionotropic, NMDA 3A (GRIN3A) ligand-binding domain. NR3A LBD differential scanning fluorimetry, Tm shift; 0% = protein alone, 100% = glycine-bound protein. Tm shift relative to glycine control, % at 25 µM. 2.5% of 340,000 active. AID 1259313, 2017;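 active = melting temperature shift of at least 10% of the positive control shift, at one fixed dose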
MPTP inh: mitochondrial permeability transition pore inhibitors, primary screen, biochemical, isolated mouse mitochondria, absorbance | Ca2+ swelling absorbance, 30 min | inhibition, % at 10 µM | 1.4% of 360,000 active | AID 602449, 2012;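 active = inhibition of 50% or more, scaled per plate between neutral and stimulator controls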
Gli-Sufu block: Gli-Sufu pathway antagonists, primary screen, luciferase luminescence, Sufu-KO-LIGHT cells, uHTS; Sufu-KO-LIGHT fibroblasts, Gli luciferase reporter luminescence; inhibition, % at 5 µM; 0.74% of 340,000 active;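 active = inhibition above about 55%, limit read from the data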
Gli-Sufu confirm: Gli-SUFU pathway antagonists, confirmation, single concentration, luciferase luminescence, Sufu-KO-LIGHT cells; shares compounds with Gli-Sufu block; Gli luciferase reporter; inhibition, % at 5 µM; 40% of 2,500 active;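 active = mean inhibition at 5 µM reaching about 45%, limit read from the data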
Gli cytotox: cytotoxicity in Sufu-KO-LIGHT cells, confirmation, cytotoxicity control for Gli-SUFU antagonist project, cell-based, ATP luminescence, single concentration; shares compounds with Gli-Sufu block; cytotoxicity, % at 5 µM; 32% of 2,500 active; AID 651994, 2013;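 active = mean cytotoxicity at 5 µM above about 25%, limit read from the data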;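 note: cells exposed to compound overnight for roughly 16 to 18 hours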
Wnt3a counter: Wnt3a reporter signal inhibition, confirmation, counter-screen for Gli-SUFU antagonist project, Wnt-LIGHT cells, luminescence, single concentration. shares compounds with Gli-Sufu block. Wnt3a-driven luciferase reporter. inhibition, % at 6.25 µM. 20% of 2,500 active. AID 651995, 2013;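 active = mean inhibition above about 25%, limit read from the data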
Large screens that a line does not name were inactive (follow-up assays come after a bar, where shown). This is a sample that favours compounds with a hit; in the whole collection about 6.6% have one here.

COc1cccc(/C=N/NC(=O)c2ccc([N+](=O)[O-])cc2Cl)c1O	Beta apoptosis 88.4, Gli-Sufu block 64.1 | Gli-Sufu confirm inactive | Gli cytotox inactive | Wnt3a counter inactive
CC(C)=CCN1CCN(Cc2cccn2-c2ncccn2)CC1CCO (centres undefined)	none | Gli-Sufu confirm inactive | Gli cytotox inactive | Wnt3a counter inactive
O=C1Nc2cnc(Cl)nc2Nc2ccccc21	none (no result: Beta apoptosis, CSC inhib, Mdm2-MdmX inh, NR3A LBD binder, Gli-Sufu block)
CC(C)(C)OC(=O)N/N=C/c1c[nH]c2ccccc12	none (no result: Beta apoptosis)
COc1ccc(/C=N/NC(=O)c2nc(Cl)c(Cl)c(N)c2Cl)cc1COc1ccccc1F	none
NS(=O)(=O)c1ccc(NC(=O)CSC2=NC(=O)C(c3ccccc3)C(=O)N2)cc1 (centres undefined)	Gli-Sufu block 88 | Gli-Sufu confirm inactive | Gli cytotox inactive | Wnt3a counter inactive
COc1ccc(CC(=O)N2CCCc3ccccc32)cc1OC	Gli-Sufu block 91 (no result: CSC inhib) | Gli-Sufu confirm inactive | Gli cytotox inactive | Wnt3a counter inactive
O=C(Cn1cc(C(=O)c2ccco2)c2ccccc21)Nc1ccccc1F	Gli-Sufu block 60 | Gli-Sufu confirm 73 | Gli cytotox inactive | Wnt3a counter inactive
O=C(O)/C=C/C(=O)c1c(-c2ccccc2)[nH]c2ccccc12	none
O=C(c1cnc(N2CCN(c3ccccn3)CC2)c2ccccc12)N1CCN(c2cccc(Cl)c2)CC1	Beta apoptosis 75, Gli-Sufu block 65 | Gli-Sufu confirm 54 | Gli cytotox 36 | Wnt3a counter inactive
CN(C(=O)c1ccc(NC(=O)Cc2cccc(NC(=O)C3CCCN(C(=O)C4CCC4)C3)c2)cc1)C1CCCC1 (centres undefined)	Gli-Sufu block 57 | Gli-Sufu confirm inactive | Gli cytotox inactive | Wnt3a counter inactive
COc1ccncc1-c1ccccc1C1=CC(=O)CC(C)(C)C1=O	none (no result: Beta apoptosis, CSC inhib, Mdm2-MdmX inh, NR3A LBD binder, Gli-Sufu block)
Cc1nc2ccccc2nc(C)c1=NOCc1cccc(F)c1	Gli-Sufu block 66 | Gli-Sufu confirm inactive | Gli cytotox inactive | Wnt3a counter inactive
COc1ccc(CCN2CC(C(=O)NCCCc3ccncc3)CCC2=O)cc1 (centres undefined)	none (no result: Beta apoptosis, CSC inhib, Mdm2-MdmX inh, NR3A LBD binder, Gli-Sufu block)
Cc1[nH]c(C)c(S(=O)(=O)NCc2ccc(F)cc2)c1C(=O)N1CCCC1	none
Cc1nc2nc(SCC(=O)NCCCN3CCCC(C)C3)nn2c(C)c1Cc1ccccc1Cl (centres undefined)	none
CCOc1ccc(N2C(=O)CC(Cc3ccc(Br)cc3)C2=O)cc1 (centres undefined)	none (no result: Beta apoptosis)
CC1Cc2ccccc2N1C(=O)C1CCCN1S(=O)(=O)c1ccc(Cl)cc1 (centres undefined)	Gli-Sufu block 99.2 | Gli-Sufu confirm inactive | Gli cytotox inactive | Wnt3a counter inactive
CC(NC(=O)c1cc2c(=O)n3ccccc3nc2n(CC2CCCO2)c1=N)c1ccccc1 (centres undefined)	Gli-Sufu block 59.1 | Gli-Sufu confirm inactive | Gli cytotox inactive | Wnt3a counter inactive
COc1cc(C(O)c2nc(-c3cccc(NC(C)=O)c3)cs2)ccc1F (centres undefined)	none (no result: Beta apoptosis, CSC inhib, Mdm2-MdmX inh, NR3A LBD binder, Gli-Sufu block)
Cc1ccc(Nc2c(O)nc[nH]c2=O)cc1	none (no result: Beta apoptosis, CSC inhib, Mdm2-MdmX inh)
N#Cc1ccc(OCC(=O)NNC(=S)NC2CCCCC2)cc1	Gli-Sufu block 58 | Gli-Sufu confirm inactive | Gli cytotox inactive | Wnt3a counter inactive
S=C1NC2(CCCC2)Nc2ccccc21	none
COc1ccc(N/N=C(\C#N)C(N)=O)cc1	none

Bioassay records from PubChem BioAssay.
